{
  "source": "PubChem BioAssay (NCATS)",
  "note": "Values joined by “and” are separate entries in the source; they are usually repeats but may differ in a detail not shown here. Equal values may be shown once. Records with an inconclusive call do not appear. Unmarked numbers belong to inactive results. Calls come from the whole dose curve; as a rule, active = well fitted curve in the direction sought with a large enough effect; inconclusive = small, poorly fitted or top-dose-only effect, or another doubt; inactive = no such curve, though single readings can be large; an effect the other way counts as inactive or inconclusive.",
  "data": [
    {"assay": "qHTS Assay for Identifying Gametocytocidal Compounds (AID 743244);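 note: actives lower the fluorescent signal which means gametocytes are killed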", "details": "P. falciparum 3D7 stage III-V gametocytes, alamarBlue, 72 h; max response: active compounds read low", "in_short": "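A resazurin-based viability read-out was applied to mature P. falciparum gametocytes: 72 h compound treatment, then 24 h dye incubation, with falling fluorescence signalling gametocytocidal effect.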", "units": {"max response": "%"}, "values": [
      {"molecule": "O=C1O[C@H]2[C@H](O)[C@@H]1OC(O)[C@H]2O", "note": "(stereo partly specified); note: % is set by controls: 0 for no effect and ±100 for the full control effect", "max response": -4.25},
      {"molecule": "CCC(=O)Oc1ccc2c(c1)CC[C@@H]1[C@@H]2CC[C@]2(C)[C@@H](OC(=O)CC)CC[C@@H]12", "max response": -6.54},
      {"molecule": "CC1(C)S[C@@H]2[C@H](NC(=O)[C@H](N)c3ccccc3)C(=O)N2[C@H]1C(=O)OCOC(=O)[C@@H]1N2C(=O)C[C@H]2S(=O)(=O)C1(C)C", "max response": 8.04},
      {"molecule": "O=c1[nH]cnc2[nH]cc(CN3CCCCC3)c12", "max response": 10.8},
      {"molecule": "NC(=O)C[C@@H](N)C(=O)O", "max response": -9.98}
    ]},
    {"assay": "qHTS assay for cell viability of HEK293 cells (AID 743288); note: nearly all actives have a fitted effect of over 50% in size", "details": "ATP luminescence (CellTiter-Glo), 18 h, active compounds read low", "in_short": "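Readout is luciferase-coupled ATP content (CellTiter-Glo luminescence, 30 min room temperature) as a measure of metabolically competent cells. Parental HEK293 cells were plated 5 h or more before compound addition, then treated 18 h at 37 C.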", "values": [
      {"molecule": "O=C(O)CC(O)(CC(=O)O)C(=O)O", "max response": "-6.07% and -4.96% and -7.26%"},
      {"molecule": "C=Cc1ccccc1", "max response": "4.36% and 2.49%"},
      {"molecule": "COC(C)=O", "max response": "-4.96%"},
      {"molecule": "CN(C)Cc1ccccc1", "max response": "0.0798%"},
      {"molecule": "CCCCCCCCCC(=O)O", "max response": "-4.02% and 2.71%"},
      {"molecule": "CCCCCCCC/C=C\\CCCCCCCC(=O)OC[C@@H](O)[C@H]1OC[C@H](O)[C@H]1O", "max response": "-9.48%"}
    ]}
  ]
}
